High-throughput results as filed in PubChem BioAssay.
In the library only some 1.2% were active in any assay of this set; here they are far more common.
DNA Pol III inh = DNA polymerase III holoenzyme inhibition; reconstituted DNA polymerase III holoenzyme replication, biochemical; Potency, µM (highest dose often 57.1 µM); 71,000 tested, 0.25% active
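Reconstituted *E. coli* holoenzyme (0.35 nM Pol III, 1 nM beta, 154 nM SSB, 2 nM primase) was preincubated with compound for 15 min at RT. Synthesis on 1.4 nM ssM13Gori ran 35 min, then was stopped with PicoGreen/EDTA and read as dsDNA fluorescence.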
TsaE inh = YjeE (TsaE) inhibition, E. coli; P0AF67; purified YjeE enzyme, qHTS inhibition assay; Potency, µM; 71,000 tested, 0.05% active; AID 605
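Purified YjeE (10 uM) with BODIPY Texas Red-labeled ADP probe (2 uM); compounds pin-transferred, 15 min at room temperature. Binding inhibition read as decreased fluorescence polarization; ADP titration as control.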
ERK AVP inh = inhibitors of vasopressin-stimulated ERK signaling pathway | HEK293-V1b, vasopressin-stimulated pERK AlphaScreen | Potency, µM (top dose mostly 57.5 µM), hits mostly inhibitors | 72,000 tested, 0.99% active | AID 995; further: nearly all actives have a fitted effect of over 55% in size
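HEK293 cells stably expressing V1b receptor, seeded overnight in 1% FBS, were treated with compounds for 30 min at 37C, then stimulated 5 min with 25 nM vasopressin; phospho-ERK read by AlphaScreen SureFire after lysis.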
BRCT PPI red = disrupts BRCA1 BRCT binding to phosphoprotein, red fluorophore readout; BRCT-phosphopeptide binding, red fluorescence polarization; 75,000 tested, 0.03% active; P38398; Potency, µM (doses to about 76.9 µM), actives largely listed as inhibitors
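Fluorescence polarization: 100 nM His-tagged BRCA1 BRCT with 100 nM TAMRA-labelled phospho-BACH1 decapeptide, phosphate buffer pH 7.3 with 150 mM NaCl, DTT, 0.01% Tween 20; 12 min RT. Binding inhibition seen as FP decrease.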
BRCT inh green = blocks human BRCA1 BRCT binding to phosphopeptide, green readout | P38398 | BRCA1 BRCT-phosphopeptide binding, green fluorescence polarization | Potency, µM (series often up to 76.9 µM), usual class: inhibitors | 75,000 tested, 0.05% active
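Fluorescence polarization: His-tagged BRCT (~35 kDa BRCA1 C-terminus, 250 nM) bound to 100 nM fluorescein-labeled phosphorylated 10-aa BACH1 peptide, pH 7.3 phosphate buffer with DTT and Tween 20. Compounds incubated 12 min at room temperature; inhibition read as lowered polarization.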
Numbers stand for hits; – = inactive; ? = inconclusive; · = not tested or not shown; ! = a repeat was not active; [ ] = dose if it differs, or a comment. The call rests on the fitted dose curve; in most records, active means well fitted curve in the direction sought with a large enough effect; inconclusive means small, poorly fitted or top-dose-only effect, or another doubt; inactive means no such curve, though single readings can be large; an effect the other way counts as inactive or inconclusive.

SMILES | DNA Pol III inh | TsaE inh | ERK AVP inh | BRCT PPI red | BRCT inh green
CCCCCCCCCCCCCc1ccco1 | · | · | – | – | –
Cn1cccc1Cc1nnc(SCC(=O)N2CCc3ccccc32)n1CCc1ccccc1 | – | – | 15.8µM | – | –
O=C(c1cc2c(s1)-c1ccccc1OC2)N1CCCC1 | – | – | – | – | –
O=C(Cc1cccs1)Nc1nc(-c2ccccc2)cs1 | – | – | 10µM | – | –
COc1ccc2[nH]cc(CCNc3ccnc(-c4ccc5c(c4)OCO5)n3)c2c1 | – | – | 32µM | – | –
COc1ccc(-c2csc(N3CCC(C(N)=O)(N4CCCCC4)CC3)n2)cc1 | – | – | 25µM | – | –
O=C(Cc1ccccc1)N1CCC(c2nc(-c3ccc(F)cc3)no2)CC1 | – | – | 20µM | – | –
C[C@@H]1C(=O)O[C@H]2[C@@H](O)[C@@]34[C@H]5CC(C(C)(C)C)[C@]36[C@@H](OC(=O)[C@@H]6O)O[C@@]4(C(=O)O5)[C@@]12O (stereo partly specified) | · | · | – | – | –
COc1cc2c(cc1OC)-c1cc(=Nc3c(C)cc(C)cc3C)n(C)c(=O)n1CC2 | – | – | 6.31µM | – | –
COc1ccc(C(=O)Nc2ccc(-c3ccc(C)o3)cc2)cc1S(=O)(=O)N1CCOCC1 | – | – | 2µM | – | –
COc1ccccc1CNc1ccc(N2CCCCC2)cc1 | – | – | 16µM | – | –
O=C(Nc1cccc(F)c1)N1CCC2(CC1)CCN(C(=O)c1csnn1)CC2 | – | – | – | – | –
CCOC(=O)c1cccc(NC(=O)CSc2nc3cccnc3n2C)c1 | – | – | 25.1µM | – | –
C(=N\n1cnnc1)/c1ccc2c(c1)OCO2 | – | – | – | – | –
Cc1nc(Nc2ccc3c(c2)OCCO3)c2oc3ccccc3c2n1 | – | – | 15.8µM | – | –
O=C1c2ccc(O)c(O)c2C(=O)c2c(O)ccc(O)c21 | · | · | 3.2µM | 32µM | –[3.08 µM]
CC(=O)NCc1c(I)c(NC(C)=O)c(I)c(C(=O)O)c1I | · | · | – | – | –[3.08 µM]
CCN1CCCC1CNC(=O)c1cc2c(C)nc3ccccc3c2o1 (stereo unspecified) | – | – | – | – | –
COCCn1c(SCc2csc(-c3ccccc3)n2)nc2ccccc21 | – | – | 25.1µM | – | –
CCOC(C)(C)C | – | – | – | – | –
Cn1c(NC(=O)c2ccccc2C(F)(F)F)cc(=O)n(C)c1=O | – | – | · | – | –
Oc1c(I)cc(Cl)c2cccnc12 | – | – | 13µM! | – | –[3.08 µM]
CCn1c(CNc2nc(-c3ccccc3)cs2)nnc1SCC(=O)NCc1ccco1 | – | – | – | – | –
CCOCCCNc1ncnc2c1[nH]c1ccccc12 | – | – | 40µM | – | –
Cc1cc(C(=O)CSc2nc(N)cc(N)n2)c(C)n1CCc1ccc(F)cc1 | – | – | 12.6µM | – | –
SMILES | DNA Pol III inh | TsaE inh | ERK AVP inh | BRCT PPI red | BRCT inh green
CC(=O)NC(c1ccco1)c1ccc2cccnc2c1O (stereo unspecified) | – | – | 15.8µM | – | –
Cc1cccc(Nc2ccccc2C(=O)O)c1C | 2.5µM | – | – | – | –[3.08 µM]
O=c1c(O)c(-c2ccc(O)c(O)c2)oc2cc(O)ccc12 | 0.79µM | – | 13µM! | – | –
O=C(NCc1ccccc1)c1ccc(-c2ccccc2F)o1 | – | – | 15.8µM | – | –
CCOC(=O)OCC1OC(C#Cc2ccccc2)C=CC1Oc1cccc(N(C)C)c1 (stereo unspecified) | · | · | –[11.5 µM] | –[15.4 µM] | –[15.4 µM]
Cn1c(CSc2nc3ccc(Br)cc3[nH]2)nc2ccccc21 | – | – | 20µM | – | –
C=CCSc1nc2c(c(=O)n(C)c(=O)n2C)n1CC | – | – | – | – | –
CN1CCC[C@H](C(=O)OCC(=O)[C@]2(O)CC[C@@H]3[C@H]4CCC5=CC(=O)CC[C@@]5(C)[C@H]4[C@@H](O)C[C@]32C)C1 | –[11.4 µM] | – | –[11.5 µM] | –[15.4 µM] | –[15.4 µM]
Nc1ccc2oc(=O)c3ccccc3c2c1 | – | – | 10µM | – | –
COc1cccc(CNc2ccc(N3CCCCC3)cc2)c1OC | – | – | 20µM | – | –
C=CCNc1ncnc2c1[nH]c1ccccc12 | – | – | ? | – | –
N=C1CCC[C@@H]1C(=S)SCCC(N)=O | –[11.4 µM] | – | –[11.5 µM] | –[15.4 µM] | –[15.4 µM]
N[C@H](CO)C(=O)NCC(=O)O | –[11.4 µM] | – | –[11.5 µM] | –[15.4 µM] | –[15.4 µM]
